According to PubChem BioAssay (NCI):
This is part of a sample that, as a whole, favours compounds with a hit. Of some 79,000 tested, about 15% had one in any assay. Calls of active or inactive are those of the source. No stated cut-off is given here; in the data, active means growth inhibition above about 70%; inactive means the rest.

Key:
[1] = NCI Yeast Anticancer Drug Screen. Data for the rad52 strain (AID 147);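 further: 0% = growth of vehicle-treated control cultures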; conditions: S. cerevisiae rad52 mutant growth inhibition, stronger effect = higher value
How it was run: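 Compounds are applied to a genetically defined yeast strain lacking normal DNA damage repair, and inhibition of growth is expressed relative to cultures given vehicle only.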

[2] = NCI Yeast Anticancer Drug Screen. Data for the wt1 strain (AID 149);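 further: 0% = growth of vehicle-treated wt1 cultures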; conditions: S. cerevisiae wt1 strain (SPY 50644) growth inhibition, stronger effect = higher value
How it was run: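 Yeast wt1 strain exposed to compounds; growth inhibition measured relative to vehicle-treated controls.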

[3] = NCI Yeast Anticancer Drug Screen. Data for the rad50EPP+ strain (AID 151);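 further: 0% = growth of vehicle-treated control cultures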; conditions: S. cerevisiae rad50 mutant strain, stronger effect = higher value
How it was run: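 Compounds were applied to the rad50EPP+ yeast strain, which bears a defined DNA repair alteration, and growth inhibition was determined relative to vehicle-treated cultures.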

[4] = NCI Yeast Anticancer Drug Screen. Data for the mgt1 strain (AID 153); conditions: S. cerevisiae mgt1 mutant growth inhibition, stronger effect = higher value
How it was run: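 Strain: mgt1 yeast, one of a set carrying defined DNA damage repair or cell cycle control alterations. Compound-treated growth compared with vehicle.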

[5] = NCI Yeast Anticancer Drug Screen. Data for the rad50 strain (AID 155);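 further: 0% = growth of vehicle-only cultures of the same strain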; conditions: S. cerevisiae rad50 strain growth inhibition, stronger effect = higher value
How it was run: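 Yeast carrying a defined DNA repair defect were exposed to test compounds, and growth was compared with vehicle-treated controls to give percent inhibition.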

[6] = NCI Yeast Anticancer Drug Screen. Data for the mec2-1 strain (AID 157); conditions: S. cerevisiae mec2-1 strain, stronger effect = higher value
How it was run: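 Strain: mec2-1 (DNA repair/cell cycle alteration). Compound exposure, then growth measured; inhibition expressed relative to vehicle.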

[7] = NCI Yeast Anticancer Drug Screen. Data for the rad14 strain (AID 159);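 further: 0% = growth of vehicle-treated control cultures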; conditions: S. cerevisiae rad14 strain growth inhibition, stronger effect = higher value
How it was run: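 Yeast cells carrying a defined DNA-repair defect were exposed to compounds, and growth inhibition was calculated relative to vehicle-treated control cultures.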

[8] = NCI Yeast Anticancer Drug Screen. Data for the sgs1 mgt1 strain (AID 161);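 further: 0% = growth of cultures given vehicle only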; conditions: S. cerevisiae sgs1 mgt1 strain, stronger effect = higher value
How it was run: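 Test agents were incubated with a DNA-repair-mutant yeast strain. Growth was then read and compared against vehicle-treated controls.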

[9] = NCI Yeast Anticancer Drug Screen. Data for the CLN2oe strain (AID 163);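 further: 0% = growth of vehicle-only control cultures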; conditions: S. cerevisiae CLN2oe strain, stronger effect = higher value
How it was run: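 Growth of a genetically modified yeast strain is measured after compound exposure and compared with cultures given vehicle alone.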

[10] = NCI Yeast Anticancer Drug Screen. Data for the cln2 rad14 strain (AID 165);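 further: 0% = growth equal to vehicle treated cultures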; conditions: S. cerevisiae cln2 rad14 strain, stronger effect = higher value
How it was run: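 Compounds are applied to the cln2 rad14 yeast strain, and growth is then compared with that of vehicle-treated cultures to give inhibition.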

[11] = NCI Yeast Anticancer Drug Screen. Data for the bub3 strain (AID 167); conditions: S. cerevisiae bub3 mutant strain, stronger effect = higher value
How it was run: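 Compounds were applied to a genetically altered yeast strain carrying a cell-cycle control defect. Growth inhibition was scored against vehicle-treated controls.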

[12] = NCI Yeast Anticancer Drug Screen. Data for the wt2 strain (AID 169);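 further: 0% = growth of vehicle-treated yeast cultures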; conditions: S. cerevisiae wt2 strain growth inhibition, stronger effect = higher value
How it was run: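 This strain belongs to a panel of yeast strains with defined genetic alterations in DNA damage repair or cell cycle control. Compounds are applied, and growth inhibition is measured against vehicle-treated cultures.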

[13] = NCI Yeast Anticancer Drug Screen. Data for the mlh1 strain (AID 171);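 further: 0% = growth of vehicle-treated control cultures of the same strain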; conditions: S. cerevisiae mlh1 strain growth inhibition, stronger effect = higher value
How it was run: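 Growth of the mutant yeast strain after compound exposure, expressed as inhibition relative to vehicle-only controls.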

[14] = NCI Yeast Anticancer Drug Screen. Data for the sgs1 strain (AID 173);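 further: 0% = growth of vehicle-only control cultures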; conditions: S. cerevisiae sgs1 mutant, stronger effect = higher value
How it was run: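 Growth of a yeast strain bearing a defined genetic alteration is measured after compound treatment. Inhibition is expressed relative to vehicle-only controls.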

[15] = NCI Yeast Anticancer Drug Screen. Data for the mlh1 rad18 strain (AID 175); conditions: S. cerevisiae mlh1 rad18 strain growth inhibition, stronger effect = higher value
How it was run: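 Read-out is yeast growth inhibition, calculated against vehicle-only controls. The compound was applied to a strain engineered with DNA damage repair alterations.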

[16] = NCI Yeast Anticancer Drug Screen. Data for the rad18 strain (AID 177); conditions: S. cerevisiae rad18 mutant growth inhibition, stronger effect = higher value
How it was run: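 Growth of the mutant yeast strain after compound exposure, normalised to vehicle-only cultures.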

[17] = at 5.0 µM (retest, dose inferred, filed as 0.5)
[18] = at 50.0 µM (retest, dose inferred, filed as 5.0)

Measured: growth inhibition

CCOc1ccc2c(c1)c(CC(=O)O)cn2C
inactive: [1]; at 1.2 µM 0% | [1]; at 3.7 µM 7% | [1]; at 11.0 µM 20% | [1]; at 33.0 µM 60% | [2]; at 1.2 µM -4% | [2]; at 3.7 µM -3% | [2]; at 11.0 µM 3% | [2]; at 33.0 µM 28% | [2]; at 100.0 µM 54% | [3]; at 1.2 µM 6% | [3]; at 3.7 µM 27% | [4]; at 1.2 µM -3% | [4]; at 3.7 µM -6% | [4]; at 11.0 µM 1% | [4]; at 33.0 µM 18% | [4]; at 100.0 µM 51% | [5]; at 1.2 µM -6% | [5]; at 3.7 µM 7% | [5]; [17] -74% | [5]; at 11.0 µM 48% | [5]; at 50.0 µM 32.8% | [6]; at 1.2 µM 1% | [6]; at 3.7 µM -2% | [6]; [17] -40% | [6]; at 11.0 µM -7% | [6]; at 33.0 µM 27% | [6]; [18] 3% | [6]; at 50.0 µM 38.6% | [6]; at 100.0 µM 48% | [7]; at 1.2 µM 4% | [7]; at 3.7 µM 7% | [7]; at 11.0 µM 20% | [7]; at 33.0 µM 57% | [8]; [17] -38% | [8]; [18] 63% | [8]; at 50.0 µM 23.4% | [9]; at 1.2 µM -3% | [9]; at 3.7 µM -1% | [9]; at 11.0 µM 6% | [9]; at 33.0 µM 24% | [9]; at 100.0 µM 40% | [10]; [17] -47% | [10]; [18] -21% | [10]; at 50.0 µM 18.8% | [11]; at 1.2 µM -10% | [11]; at 3.7 µM 0% | [11]; [17] -49% | [11]; at 11.0 µM 12% | [11]; at 33.0 µM 50% | [12]; at 1.2 µM -3% | [12]; at 3.7 µM -3% | [12]; at 11.0 µM -3% | [12]; at 33.0 µM 16% | [12]; at 100.0 µM 61% | [13]; at 1.2 µM 5% | [13]; at 3.7 µM -4% | [13]; at 11.0 µM 13% | [13]; at 33.0 µM 42% | [14]; at 1.2 µM -1% | [14]; at 3.7 µM -3% | [14]; at 11.0 µM 21% | [14]; at 33.0 µM 63% | [15]; [17] -81% | [16]; at 1.2 µM 3% | [16]; at 3.7 µM 5% | [16]; at 11.0 µM 26% | [16]; at 33.0 µM 57%
active: [1]; at 100.0 µM 85% | [3]; at 11.0 µM 71% | [3]; at 33.0 µM 94% | [3]; at 100.0 µM 97% | [5]; at 33.0 µM 92% | [5]; [18] 94% | [5]; at 100.0 µM 98% | [7]; at 100.0 µM 75% | [11]; [18] 81% | [11]; at 50.0 µM 79.8% | [11]; at 100.0 µM 87% | [13]; at 100.0 µM 75% | [14]; at 100.0 µM 89% | [15]; [18] 92% | [15]; at 50.0 µM 88.2% | [16]; at 100.0 µM 87%

Clc1ccccc1C1OC1c1ccccc1Cl (stereo unspecified)
inactive: [1]; at 1.2 µM -29% | [1]; at 3.7 µM -38% | [1]; at 11.0 µM -61% | [1]; at 33.0 µM -18% | [1]; at 100.0 µM -32% | [2]; at 1.2 µM -65% | [2]; at 3.7 µM -49% | [2]; at 11.0 µM -61% | [2]; at 33.0 µM -52% | [2]; at 100.0 µM -26% | [3]; at 1.2 µM -86% | [3]; at 3.7 µM -56% | [3]; at 11.0 µM -40% | [3]; at 33.0 µM 20% | [4]; at 1.2 µM -60% | [4]; at 3.7 µM -90% | [4]; at 11.0 µM -65% | [4]; at 33.0 µM -35% | [4]; at 100.0 µM -27% | [5]; at 1.2 µM -66% | [5]; at 3.7 µM -62% | [5]; [17] 57% | [5]; at 11.0 µM -73% | [5]; at 33.0 µM -51% | [5]; at 50.0 µM 38.6% | [5]; at 100.0 µM 14% | [6]; at 1.2 µM -92% | [6]; at 3.7 µM -86% | [6]; [17] 55% | [6]; at 11.0 µM -94% | [6]; at 33.0 µM -75% | [6]; at 50.0 µM 21.9% | [6]; at 100.0 µM -37% | [7]; at 1.2 µM -46% | [7]; at 3.7 µM -46% | [7]; at 11.0 µM -50% | [7]; at 33.0 µM -43% | [7]; at 100.0 µM -9% | [8]; [17] -17% | [8]; at 50.0 µM 44.9% | [9]; at 1.2 µM -3% | [9]; at 3.7 µM 7% | [9]; at 11.0 µM -1% | [9]; at 33.0 µM -1% | [9]; at 100.0 µM 8% | [10]; [17] 37% | [10]; at 50.0 µM 13.6% | [11]; at 1.2 µM -56% | [11]; at 3.7 µM -53% | [11]; [17] 0% | [11]; at 11.0 µM -47% | [11]; at 33.0 µM -42% | [11]; at 50.0 µM 41.6% | [11]; at 100.0 µM -6% | [12]; at 1.2 µM -49% | [12]; at 3.7 µM -71% | [12]; at 11.0 µM -69% | [12]; at 33.0 µM -46% | [12]; at 100.0 µM -16% | [13]; at 1.2 µM -69% | [13]; at 3.7 µM -69% | [13]; at 11.0 µM -35% | [13]; at 33.0 µM -50% | [13]; at 100.0 µM 24% | [14]; at 1.2 µM -78% | [14]; at 3.7 µM -72% | [14]; at 11.0 µM -81% | [14]; at 33.0 µM -38% | [14]; at 100.0 µM 18% | [15]; [17] 57% | [15]; at 50.0 µM 5% | [16]; at 1.2 µM -59% | [16]; at 3.7 µM -48% | [16]; at 11.0 µM -64% | [16]; at 33.0 µM -48% | [16]; at 100.0 µM 2%
active: [3]; at 100.0 µM 70% | [5]; [18] 100% | [6]; [18] 99% | [8]; [18] 98% | [10]; [18] 99% | [11]; [18] 98% | [15]; [18] 100%
